A short description of the assay: HT29 colon tumor cell growth inhibition, primary screen, imaging, high content imaging, 48 h, CellTiter-Glo (AID 771).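 As to condensed nuclei: condensed means Hoechst nuclear area under control median minus 1.5 SD.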 To be noted: HCS imaging cell count, at 10 µM, stronger effect = higher value; for condensed nuclei: measured here: percent cells with condensed nuclei. In general terms: ATP-based viability assays read luminescence as a measure of living cells.
[1] abbreviates: measured here: ATP CellTiter-Glo viability inhibition.

Growth inhibition and condensed nuclei data for 39 compounds are collected here from PubChem BioAssay AID771 (SRMLSC, 2007).

Among all 3,300 compounds or so, about 55 (2%) were called active.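 The calls were made as follows: active = growth inhibition above 90%, meaning viable cell count by imaging cut by more than 90% versus vehicle controls; inactive = growth inhibition below 90%.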 The entries come from a sample that favours actives as a whole.

In the case of `C[C@]12CC[C@@H]3c4ccc(O[C@@H]5O[C@H](C(=O)O)[C@@H](O)[C@H](O)[C@H]5O)cc4CC[C@H]3[C@@H]1C[C@@H](O)[C@@H]2O`, the growth inhibition was -7.06% (inactive) and the condensed nuclei is 1.8%.
Taken in the same sequence, the figures for `OCCN1CCN(CCCN2c3ccccc3Sc3ccc(Cl)cc32)CC1` were 84.9% (inactive) and 46.7%.
For `CN(C)CCCN1c2ccccc2Sc2ccc(C(F)(F)F)cc21`, in that order: 93.8% (active) and 30.8%.
Take `COCCNc1oc(-c2ccc(C)cc2)nc1C#N`: the growth inhibition was 11.6% (inactive) and the condensed nuclei stood at 2.76%. Moreover, under setting [1], the growth inhibition amounted to -12.3%.
Taken in the same sequence, the figures for `CCCc1[nH]nc2c1C(c1cccc(OC)c1)C(C#N)=C(N)O2` (stereo unspecified) were 55.3% (inactive), 16.6% and 9.76%.
For `COc1ccc(OCC(=O)N2CCN(C(=O)c3cccc4ccccc34)CC2)cc1`, in that order: -1.2% (inactive), 2% and -3.25%.
Taken in the same sequence, the figures for `CC1=C(C(=O)Nc2ccccc2)C(c2ccncc2)C(C#N)=C(SCC(=O)NC(C)C)N1` (stereo unspecified) were 38.7% (inactive), 1.77% and 0.29%.
As for `Clc1ccc2[nH]c3c(NCCCN4CCOCC4)ncnc3c2c1`, the growth inhibition was 97.5% (active) and the condensed nuclei was 33%. Also, the growth inhibition under setting [1] came out at 90%.
Taken in the same sequence, the figures for `Fc1ccc(-c2cnc[nH]2)cc1` were 7.2% (inactive), 1.71% and -20.5%.
With `CCOc1cc2nc(-c3ccc(OC)c(OC)c3)nc(N3CCOCC3)c2cc1OC`, the growth inhibition is 97.2% (active) and the condensed nuclei was determined as 39.3%. In addition, the growth inhibition under setting [1] worked out at 90%.
With `C=CCNc1nc(N2CCOCC2)c(C#N)c2c1CN(C)CC2`, the growth inhibition was -13.1% (inactive) and the condensed nuclei amounted to 0.96%. Besides, the growth inhibition under setting [1] is -3.95%.
For `CC1(C)Cc2nc(N)c(C(=O)NCCO)cc2CO1`, in that order: -4.53% (inactive), 3.27% and -20.8%.
Taken in the same sequence, the figures for `CCC1(C)Cc2ccccc2-c2nc(NCCO)n(-c3ccccc3)c(=O)c21` (stereo unspecified) were 60.4% (inactive), 2.11% and 4.3%.
Consider `Cc1cccc(-n2ncc3c(NCCN4CCOCC4)ncnc32)c1`, for which the growth inhibition is 15.5% (inactive) and the condensed nuclei came to 3.92%. The growth inhibition under setting [1] was determined as 9.31%.
For `Clc1ccc2[nH]c3c(NCCN4CCOCC4)ncnc3c2c1`, in that order: 90.1% (active), 8.91% and 74.8%.
For `Fc1ccc2[nH]c3c(N4CCN(c5ccccc5)CC4)ncnc3c2c1`, in that order: 81.6% (inactive), 29.2% and 84.2%.
Taken in the same sequence, the figures for `Cc1ccc(C(=O)CSC2=C(C#N)C(c3ccco3)C3=C(CCCC3=O)N2)cc1` (stereo unspecified) were 86% (inactive), 6.33% and 77.7%.
Take `Cc1[nH]c2ccc(F)cc2c(=O)c1SC(F)(F)C(F)C(F)(F)F` (stereo unspecified): the growth inhibition was 31.7% (inactive) and the condensed nuclei was 3.08%. Also, the growth inhibition under setting [1] is -13.7%.
For `CC/C(C)=C1\SC(N2CCN(C(C)=O)CC2)=NC1=O`, in that order: -12% (inactive), 2.39% and -28.4%.
Taken in the same sequence, the figures for `COc1ccc(OC)c(C(O)c2coc3ccc(O)c(CN4CCOCC4)c23)c1` (stereo unspecified) were -2.41% (inactive), 4.2% and -6.82%.
Taken in the same sequence, the figures for `COC(=O)c1[nH]c2cc(OC)ccc2c1NC(=O)CN1CCN(c2cccc(C)c2)C(C)C1` (stereo unspecified) were 92.4% (active), 8.77% and 75.4%.
Regarding `COC(=O)Nc1nc2ccc(C(=O)c3ccccc3)cc2[nH]1`, the growth inhibition was 86.4% (inactive) and the condensed nuclei was 34.6%.
Taken in the same sequence, the figures for `CSc1ccc2c(c1)N(CCC1CCCCN1C)c1ccccc1S2` (stereo unspecified) were 8.58% (inactive) and 2.87%.
On to `CCOC(=O)Oc1ccc2c(c1)C(C)=CC(C)(C)N2C(=O)OCC`, for which the growth inhibition is 44.5% (inactive) and the condensed nuclei was found to be 1.63%. The growth inhibition under setting [1] is 33.4%.
With `CC(=N\O)/C(CN(C)C)=N/O`, the growth inhibition is 19.1% (inactive) and the condensed nuclei was determined as 2.85%. In addition, under setting [1], the growth inhibition worked out at 5.48%.
`OC(CCN1CCCC1)(c1ccccc1)C1CCCCC1` (stereo unspecified): the growth inhibition is 57.7% (inactive) and the condensed nuclei stood at 7.95%.
On to `CNCCC(Oc1ccc(C(F)(F)F)cc1)c1ccccc1` (stereo unspecified), for which the growth inhibition is 98.6% (active) and the condensed nuclei amounted to 23.4%.
Regarding `COC(=O)Nc1nc2ccc(Sc3ccccc3)cc2[nH]1`, the growth inhibition was 90.4% (active) and the condensed nuclei is 42%.
Taken in the same sequence, the figures for `CN1CCN(CCCN2c3ccccc3Sc3ccc(C(F)(F)F)cc32)CC1` were 99.7% (active) and 45.5%.
For `CCN(CC)C(=O)c1ccc(O)c(OC)c1`, in that order: -10.4% (inactive) and 2.13%.
For `CCCOc1ccc2nc(NC(=O)OC)[nH]c2c1`, in that order: 78.7% (inactive) and 35.7%.
For `C/C(=N/n1cnnc1)c1cccnc1`, the growth inhibition was -50.9% (inactive) and the condensed nuclei stood at 2.16%. The growth inhibition under setting [1] is -4.47%.
Taken in the same sequence, the figures for `CCN1CCc2c(C#N)c(NCc3ccccc3)nc(NCCO)c2C1` were -5.72% (inactive), 1.53% and 1.65%.
For `COCCNC(=O)c1c(N)n(CCC2=CCCCC2)c2nc3ccccc3nc12`, in that order: 39.4% (inactive), 2.68% and 20.4%.
For `CCn1cc(C(=O)NCCc2ccccc2)c(=O)c2cc(F)c(N3CCN(C)CC3)cc21`, in that order: 97% (active), 14.8% and 89.7%.
On to `COC(=O)c1ccc(C2NC(C(=O)O)CS2)cc1` (stereo unspecified), for which the growth inhibition was 16% (inactive) and the condensed nuclei worked out at 1.25%. Besides, the growth inhibition under setting [1] is -10.7%.
Taken in the same sequence, the figures for `CCCCCCn1cc(C(=O)O)c(=O)c2ccccc21` were -27.6% (inactive), 2.69% and 1.82%.
Taken in the same sequence, the figures for `Cc1ccc(NC(=O)CSC2=C(C#N)C(c3ccco3)C3=C(CCCC3=O)N2)cc1` (stereo unspecified) were 18.9% (inactive), 2.42% and -18.4%.
Taken in the same sequence, the figures for `CN(C)CC(O)COc1ccc(-c2ccc(C#N)cc2)cc1` (stereo unspecified) were 71.1% (inactive), 5.66% and 51.9%.
